The campaign covered roughly 2,100 compounds. About 480 (23%) were called active. Roughly 5% stayed inconclusive and do not appear here.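 The calls were made as follows: active = fitted curve reaches 40% activation at or below the top valid concentration, in every replicate test; inconclusive = replicate tests disagree on the call; inactive = the rest, including activity in the opposite direction.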 A selection follows. Potency and affinity values are given separately.
test: PGC1a acetylation increase, cellular AlphaLISA – cell-based, cherry-picked samples, set 6, dose response (AID 720513); conditions: U2OS PGC1a acetylation AlphaLISA, overnight, 0 = neutral, -100 = inhibitor control; series mostly up to 19.5 µM; activation (acetylation increase): at the top concentration;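 also: cells made to overexpress flag tagged PGC1a plus GCN5 acetyltransferase by viral infection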

Activation (acetylation increase), inactive:
O=C1NC(Nc2nccs2)(C(F)(F)F)C(=O)N1CCc1ccccc1 (stereo not given) 36.6%, CC(C)CC(NC(=O)c1ccc(Cl)cc1)C(=O)OCC(=O)c1ccc2c(c1)NC(=O)CO2 (stereo not given) -91.4%, Cc1cc(C(=O)Nc2cccc3c2O[C@H](CN(C)C(=O)Nc2ccc4c(c2)OCO4)[C@@H](C)CN([C@H](C)CO)C3=O)n(C)n1 2.12% [at 21 µM], C[C@H]1CN([C@@H](C)CO)C(=O)c2cccc(NC(=O)c3ccncc3)c2O[C@H]1CN(C)C(=O)Nc1ccc2c(c1)OCO2 -14.8%, C[C@H]1CN([C@@H](C)CO)C(=O)Cc2cc(NS(=O)(=O)c3ccc(F)cc3)ccc2O[C@@H]1CN(C)C(=O)Nc1ccc2c(c1)OCO2 34.1% [at 21 µM], C[C@H]1CN([C@@H](C)CO)C(=O)CCCn2nncc2CO[C@@H]1CN(C)C(=O)Nc1ccc2c(c1)OCO2 -9.09%, OCCN(Cc1ccccc1)CC1CCCCC1 28.1%, O=C(Nc1ccccc1F)N1CCCCN2[C@@H](CO)[C@@H](c3ccc(C#Cc4ccccc4)cc3)[C@@H]2C1 -77.1% [at 21 µM], COc1ccc(NC(=O)C2(C)Cc3c(-c4cccc(NC(C)=O)c4)ccnc3O2)cn1 (stereo not given) 5.17%, CC(=O)Nc1cccc(-c2ccnc3c2CC(C)(C(=O)Nc2ccc(C(C)C)cc2)O3)c1 (stereo not given) 20.8%, C[C@@H]1CCCCO[C@@H](CN(C)CC2CC2)[C@@H](C)CN([C@H](C)CO)C(=O)c2cc(NC(=O)C3CCCCC3)ccc2O1 19.2%, CC(=O)Nc1ccc(C(=O)OC2CCOC2=O)cc1 (stereo not given) -33.4%, NC(=O)c1ccc(NC(=O)C#Cc2ccccc2)cc1 -15.7%, COc1ccccc1OCCn1c(C(C)O)nc2ccccc21 (stereo not given) -2.54%, COc1ccccc1C(=O)Nc1ccc2c(c1)C(=O)N(C)C[C@H](OC)[C@H](C)CN(CC1CC1)[C@@H](C)CO2 3.86%, CCCn1c(=O)c2ccccc2n2c(SCc3c(C(=O)OCC)oc4ccccc34)nnc12 21.8%, CCCCOc1ccc(/C=C/C(=O)OCC(=O)c2c(N)n(C)c(=O)n(C)c2=O)cc1OCC -26.6% [at 10 µM], COc1ccccc1-c1ccc([C@@H]2[C@H](CO)N(C(C)=O)C23CN(C(C)=O)C3)cc1 -21.7%, C[C@H](CO)N1C[C@H](C)[C@H](CN(C)S(=O)(=O)c2ccc(F)cc2)Oc2ccc(NS(=O)(=O)c3cn(C)cn3)cc2C1=O 11.4%, O=C(Nc1ccc(C(F)(F)F)cc1)N1C[C@@H]2N[C@H](C1)C2c1ccc(-c2cccc(F)c2)cc1 (stereo not given in full) -102%, CCN(CC)C(=O)c1ccc(O)c(OC)c1 4.18%, CCCN(C)C[C@H]1OCCCC[C@@H](C)Oc2ccc(NS(=O)(=O)c3ccc(Cl)cc3)cc2C(=O)N([C@@H](C)CO)C[C@H]1C 17.5%, C[C@@H]1CCCCO[C@H](CN(C)C(=O)Cc2ccccc2)[C@H](C)CN([C@@H](C)CO)C(=O)c2cc(N(C)C)ccc2O1 6.29%, CC(C)NC(=O)Nc1ccc2c(c1)C(=O)N([C@@H](C)CO)C[C@@H](C)[C@H](CN(C)C(=O)NC(C)C)OCCCC[C@@H](C)O2 5.53%, CC(C)NC(=O)Nc1ccc2c(c1)C(=O)N([C@H](C)CO)C[C@@H](C)[C@H](CN(C)S(=O)(=O)c1ccccc1)OCCCC[C@@H](C)O2 14.8% [at 21 µM], C[C@@H]1CCCCO[C@@H](CN(C)C)[C@@H](C)CN([C@H](C)CO)C(=O)c2cc(NS(=O)(=O)c3ccc(Cl)cc3)ccc2O1 21%, COc1ccc(NC(=O)N(C)C[C@@H]2OCCCC[C@@H](C)Oc3ccc(NC(=O)Cc4ccccc4)cc3C(=O)N([C@H](C)CO)C[C@@H]2C)cc1 16.1%, CC(C)NC(=O)Nc1ccc2c(c1)C(=O)N([C@@H](C)CO)C[C@@H](C)[C@H](CN(C)S(=O)(=O)c1ccccc1)OCCCC[C@@H](C)O2 33%, C[C@@H]1CN([C@@H](C)CO)C(=O)c2cc(N(C)C)ccc2O[C@@H](C)CCCCO[C@H]1CN(C)C(=O)c1ccncc1 -3.64%, O=C1CC2CS(=O)(=O)CC2N1c1ccc(Cl)cc1Cl (stereo not given) 16.7%, NS(=O)(=O)c1ccc(CCNC2CC(=O)N(Cc3ccccc3)C2=O)cc1 (stereo not given) -6.93%, O=C1CCN(S(=O)(=O)c2ccc(Cl)cc2)N1 22.7%, Cc1cc(C)n(CCc2nc3c4ccccc4n(CC#N)c(=O)n3n2)n1 0.376%, Cc1ccc(C(=O)Cn2c(C(=O)OCCO)cc3ccccc32)cc1 28.5%, COc1cc(C(=O)O)ccc1Cl -5.01%, Cc1ccc(Cn2ncc(Cl)c(Cl)c2=O)cc1 -95.1%, Cc1ccc(S(=O)(=O)Nc2ccc3c(c2)C(=O)N([C@H](C)CO)C[C@H](C)[C@H](CN(C)C(=O)NC(C)C)OCCCC[C@@H](C)O3)cc1 -12.8% [at 21 µM], Cc1noc(C)c1S(=O)(=O)Nc1ccc2c(c1)C(=O)N([C@@H](C)CO)C[C@@H](C)[C@@H](CN(C)CC1CCCCC1)OCCCC[C@@H](C)O2 22.1%, C[C@H](CO)N1C[C@H](C)[C@@H](CN(C)C(=O)Nc2cccc3ccccc23)OCCCC[C@H](C)Oc2ccc(N(C)C)cc2C1=O 20%, Cc1noc(C)c1S(=O)(=O)Nc1ccc2c(c1)C(=O)N([C@H](C)CO)C[C@@H](C)[C@@H](CN(C)S(=O)(=O)c1cccs1)OCCCC[C@H](C)O2 35.5%, C[C@H]1CCCCO[C@H](CN(C)C(=O)Nc2cccc3ccccc23)[C@@H](C)CN([C@@H](C)CO)C(=O)c2cc(N(C)C)ccc2O1 26.8%, Cc1ccc(S(=O)(=O)Nc2ccc3c(c2)C(=O)N([C@H](C)CO)C[C@@H](C)[C@@H](CN(C)C(=O)NC(C)C)OCCCC[C@H](C)O3)cc1 31%, COc1ccc(NC(=O)Nc2ccc3c(c2)C(=O)N([C@H](C)CO)C[C@H](C)[C@@H](CN(C)S(=O)(=O)c2ccc(Cl)cc2)O3)cc1 0.725%, C=C1CCN(c2ccc(C(=O)NCc3ccccc3)cc2[N+](=O)[O-])CC1 6.43%, C[C@H]1CN([C@@H](C)CO)C(=O)Cc2cc(NS(=O)(=O)c3ccc(Cl)cc3)ccc2O[C@H]1CN(C)Cc1ccc(-c2ccccc2)cc1 35.3%, O=C(Nc1ccc(Cl)c(Cl)c1)N[C@@H]1CC[C@H](CCn2cc(C3CC3)nn2)O[C@H]1CO 8.37%, O=S(=O)(N[C@@H]1CC[C@@H](CCNS(=O)(=O)c2ccccc2Cl)O[C@H]1CO)c1ccccc1 15%, C[C@@H]1CN([C@@H](C)CO)S(=O)(=O)c2ccc(-c3ccc(C#N)cc3)cc2O[C@H]1CN(C)C(=O)CN(C)C -16.6%, CC(C)C#Cc1cnc2c(c1)C(=O)N([C@@H](C)CO)C[C@@H](C)[C@@H](CN(C)C(=O)CN1CCOCC1)O2 31%, CCCN(CC)c1ncnc2[nH]ncc12 -16.1%, CCCOC1CCCN(C(=O)c2cc(Cl)c(Cl)cc2C(=O)O)C1 (stereo not given) 5.2%, COc1ccc(-n2nc(C#N)c(Cl)cc2=O)cc1 -97.3%, Cc1ccc(N2C(=O)c3ccccc3NC2C(C)Cc2ccc3c(c2)OCO3)cc1 (stereo not given) 11.5%, C[C@H](CO)N1C[C@H](C)[C@H](CN(C)Cc2ccc(Oc3ccccc3)cc2)Oc2c(NC(=O)Nc3ccc4c(c3)OCO4)cccc2C1=O -63.5%, Cc1ccc(S(=O)(=O)N(C)C[C@@H]2OCCCC[C@H](C)Oc3ccc(NS(C)(=O)=O)cc3C(=O)N([C@@H](C)CO)C[C@@H]2C)cc1 30.4%, Cc1nc2ccccc2n2c(O)c(CC(=O)O)cc12 27.1%, Cc1ccc(S(=O)(=O)N(C)C[C@H]2OCCCC[C@H](C)Oc3ccc(N(C)C)cc3C(=O)N([C@H](C)CO)C[C@@H]2C)cc1 26.9%, C(=C\c1ccccc1)/CN1CCN(C(c2ccnc3ccccc23)c2nnnn2C2CCCCC2)CC1 (stereo not given) -15.6%, COc1cccc(CNC(=O)CCC2CCCN(Cc3ccc(OC(F)F)cc3)C2)c1 (stereo not given) 36.4%, COc1ccc(C[C@@H]2OC3(C=CC(=O)C=C3)O[C@H]2Cc2ccc(OC)cc2)cc1 -102%, CC(=O)N(CCC(Cc1ccccc1)c1ccc2c(c1)OCO2)Cc1ccccc1F (stereo not given) 28.5%, O=C(CN1CCOCC1)N[C@H]1CC[C@H](CCNC(=O)Nc2cc(F)ccc2F)O[C@H]1CO -4.65%, Cn1c(C(C#N)C(=O)c2sc3ccccc3c2Cl)nc2ccccc21 (stereo not given) 4.54%, Cc1ccc(N2CCN(CC(O)COC3CCCCC3)CC2)cc1 (stereo not given) 29.2%, CCC(=O)N1CCN(c2ccc(Cl)cc2NC(=O)c2ccc([N+](=O)[O-])o2)CC1 3.87%, CC1CCCN(C(=O)Cc2ccc(F)cc2)C1 (stereo not given) -34.7%, CC(c1ccccc1)C1CC(=O)N(c2ccc([N+](=O)[O-])cc2)C1=O (stereo not given) 11.3%, CN1CCN(c2ccc([N+](=O)[O-])cc2C(=O)Nc2ccccc2)CC1 14.4%, Cc1cccc(N2CCN(CC3CCCCC3)CC2)c1C 16.9% [at 10 µM], CC(C)C(NC(=O)c1ccc(C(C)(C)C)cc1)C(=O)O (stereo not given) 43%, C[C@@H]1CCCCO[C@H](CN(C)C(=O)NC2CCCCC2)[C@@H](C)CN([C@@H](C)CO)C(=O)c2cc(NC(=O)NC3CCCCC3)ccc2O1 -13.8%, N#Cc1c(-c2ccccc2)c(-c2ccccc2)nn(CC(=O)NNC(=O)Nc2ccc(Cl)cc2)c1=O 6.86%, O=C(c1nc2nc(-c3ccccc3)cc(C(F)(F)F)n2n1)N1CCCCC1 -6.13%, CC[C@H](C)[C@H](NC(=O)c1ccc(Cl)cc1)C(=O)OCC(=O)c1ccc2c(c1)NC(=O)CO2 -58.8%, OCC1(Cc2ccc(F)cc2F)CCCN(Cc2ccc(Cl)cc2)C1 (stereo not given) 21.8%, COc1cccc(CN2CCC(CO)(CC3CCCCO3)CC2)c1 (stereo not given) 10.6%, N#Cc1cccc(-c2ccc(C3[C@@H]4CN(Cc5ccccc5F)C[C@H]3N4)cc2)c1 (stereo not given in full) -96.5% [at 21 µM], COc1cccc(C2c3[nH]c4ccccc4c3CCN2Cc2cnc(C)s2)c1OC (stereo not given) 14.4%, CCc1nccn1S(=O)(=O)c1cc(C)c(OC)cc1C 19%, COc1ccc(NC(=O)N[C@H]2CC[C@@H](CCn3cc(-c4ccccc4F)nn3)O[C@H]2CO)cc1 7.45%
